Records with an inconclusive call do not appear. Activity calls are given as the source filed them. The call rests on the fitted dose curve; in most records, active means well fitted inhibition curve with a large enough effect; inconclusive means small, poorly fitted or top-dose-only effect; inactive means flat fitted curve, though single readings scatter.
What was measured:
[1] = qHTS profiling for inhibitors of Plasmodium falciparum proliferation (AID 504749); further: nearly all actives have a fitted effect of over 60% in size;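 on activity, negative = inhibition: 0% = DMSO vehicle and full inhibition = artemisinin control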; conditions: P. falciparum in erythrocytes, SYBR Green DNA, 72 h
Procedure, shortened: (§1)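 SYBR Green fluorescence (ex 485 nm, em 535 nm) reports parasite DNA after 72 h compound exposure of infected red cells at 0.3% parasitemia, 2.5% hematocrit; signal normalized to 0.29 uM artemisinin and vehicle wells.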

[2] = tested on: 3D7; experiment: as above; conditions: P. falciparum in erythrocytes, SYBR Green DNA, 72 h; series mostly up to 28.7 µM
Procedure, shortened: as §1

[3] = tested on: 7G8; experiment: as above; conditions: P. falciparum in erythrocytes, SYBR Green DNA, 72 h; series mostly up to 28.7 µM
Procedure, shortened: as §1

[4] = tested on: AA1029; experiment: as above; conditions: P. falciparum in erythrocytes, SYBR Green DNA, 72 h; series mostly up to 28.7 µM
Procedure, shortened: as §1

[5] = tested on: AS120; experiment: as above; conditions: P. falciparum in erythrocytes, SYBR Green DNA, 72 h; series mostly up to 28.7 µM
Procedure, shortened: as §1

[6] = tested on: ATS189; experiment: as above; conditions: P. falciparum in erythrocytes, SYBR Green DNA, 72 h; series mostly up to 28.7 µM
Procedure, shortened: as §1

[7] = tested on: ATS95; experiment: as above; conditions: P. falciparum in erythrocytes, SYBR Green DNA, 72 h; series mostly up to 28.7 µM
Procedure, shortened: as §1

[8] = tested on: C2A; experiment: as above; conditions: P. falciparum in erythrocytes, SYBR Green DNA, 72 h; series mostly up to 28.7 µM
Procedure, shortened: as §1

[9] = tested on: CP185; experiment: as above; conditions: P. falciparum in erythrocytes, SYBR Green DNA, 72 h; series mostly up to 28.7 µM
Procedure, shortened: as §1

[10] = tested on: CP191; experiment: as above; conditions: P. falciparum in erythrocytes, SYBR Green DNA, 72 h; series mostly up to 28.7 µM
Procedure, shortened: as §1

[11] = tested on: CP192; experiment: as above; conditions: P. falciparum in erythrocytes, SYBR Green DNA, 72 h; series mostly up to 28.7 µM
Procedure, shortened: as §1

[12] = tested on: CP194; experiment: as above; conditions: P. falciparum in erythrocytes, SYBR Green DNA, 72 h; series mostly up to 28.7 µM
Procedure, shortened: as §1

[13] = tested on: CP201; experiment: as above; conditions: P. falciparum in erythrocytes, SYBR Green DNA, 72 h; series mostly up to 28.7 µM
Procedure, shortened: as §1

[14] = tested on: CP203; experiment: as above; conditions: P. falciparum in erythrocytes, SYBR Green DNA, 72 h; series mostly up to 28.7 µM
Procedure, shortened: as §1

[15] = tested on: CP211; experiment: as above; conditions: P. falciparum in erythrocytes, SYBR Green DNA, 72 h; series mostly up to 28.7 µM
Procedure, shortened: as §1

[16] = tested on: CP215; experiment: as above; conditions: P. falciparum in erythrocytes, SYBR Green DNA, 72 h; series mostly up to 28.7 µM
Procedure, shortened: as §1

[17] = tested on: CP217; experiment: as above; conditions: P. falciparum in erythrocytes, SYBR Green DNA, 72 h; series mostly up to 28.7 µM
Procedure, shortened: as §1

[18] = at 28.7 µM (top of the series), parasite line A
[19] = at 28.7 µM (top of the series), parasite line B
Potency means the concentration at half of the fitted maximal effect.

CC(C)CCCC(C)N (stereo not given)
inactive: activity, negative = inhibition [1, 18] 13% | activity, negative = inhibition [1, 19] -1.67% | Potency [2] | Potency [3] | Potency [4] | Potency [5] | Potency [6] | Potency [7] | Potency [8] | Potency [9] | Potency [10] | Potency [11] | Potency [12] | Potency [13] | Potency [14] | Potency [15] | Potency [16] | Potency [17]

CCc1oc2ccccc2c1C(=O)c1cc(Br)c(O)c(Br)c1
inactive: activity, negative = inhibition [1, 18] -3.41% | activity, negative = inhibition [1, 19] -11.9% | Potency [2] | Potency [3] | Potency [4] | Potency [5] | Potency [6] | Potency [7] | Potency [8] | Potency [9] | Potency [10] | Potency [11] | Potency [12] | Potency [13] | Potency [14] | Potency [15] | Potency [17]

NC(=O)c1ccccc1O
inactive: activity, negative = inhibition [1, 18] 4.99% | activity, negative = inhibition [1, 19] 15.1% | Potency [2] | Potency [3] | Potency [4] | Potency [5] | Potency [6] | Potency [7] | Potency [8] | Potency [9] | Potency [10] | Potency [11] | Potency [12] | Potency [13] | Potency [14] | Potency [15] | Potency [16] | Potency [17]

OCCOCCN1CCN(C2=Nc3ccccc3Sc3ccccc32)CC1
inactive: activity, negative = inhibition [1, 18] 0.502% | activity, negative = inhibition [1, 19] 13.4% | Potency [2] | Potency [3] | Potency [4] | Potency [5] | Potency [6] | Potency [7] | Potency [8] | Potency [9] | Potency [10] | Potency [11] | Potency [12] | Potency [13] | Potency [14] | Potency [15] | Potency [16] | Potency [17]

CC(=O)Nc1ccc(OC(=O)c2ccccc2OC(C)=O)cc1
inactive: activity, negative = inhibition [1, 18] -24.5% | activity, negative = inhibition [1, 19] 5.15% | Potency [2] | Potency [3] | Potency [4] | Potency [5] | Potency [6] | Potency [7] | Potency [8] | Potency [9] | Potency [10] | Potency [11] | Potency [12] | Potency [13] | Potency [14] | Potency [15] | Potency [16] | Potency [17]

OCc1ccccn1
inactive: activity, negative = inhibition [1, 18] 7.68% | activity, negative = inhibition [1, 19] 8.75% | Potency [2] | Potency [3] | Potency [4] | Potency [5] | Potency [6] | Potency [7] | Potency [8] | Potency [9] | Potency [10] | Potency [11] | Potency [12] | Potency [13] | Potency [14] | Potency [15] | Potency [16] | Potency [17]

O=C(O)C(Cc1cc(I)c(O)c(I)c1)c1ccccc1 (stereo not given)
inactive: activity, negative = inhibition [1, 18] -3.64% | activity, negative = inhibition [1, 19] 7.72% | Potency [2] | Potency [3] | Potency [4] | Potency [5] | Potency [6] | Potency [7] | Potency [8] | Potency [9] | Potency [10] | Potency [11] | Potency [12] | Potency [13] | Potency [14] | Potency [15] | Potency [16] | Potency [17]

COc1ccc(-c2cc(C(F)F)nn2-c2ccc(S(N)(=O)=O)cc2)cc1F
inactive: activity, negative = inhibition [1, 18] 1.08% | activity, negative = inhibition [1, 19] -0.185% | Potency [2] | Potency [3] | Potency [4] | Potency [5] | Potency [6] | Potency [7] | Potency [8] | Potency [9] | Potency [10] | Potency [11] | Potency [12] | Potency [13] | Potency [14] | Potency [15] | Potency [16] | Potency [17]

CC(=O)N[C@@H](CCC(=O)O)C(=O)O
inactive: activity, negative = inhibition [1, 18] 4.59% | activity, negative = inhibition [1, 19] 2.94% | Potency [2] | Potency [3] | Potency [4] | Potency [5] | Potency [6] | Potency [7] | Potency [8] | Potency [9] | Potency [10] | Potency [11] | Potency [12] | Potency [13] | Potency [14] | Potency [15] | Potency [16] | Potency [17]

Nc1ccc(C(=O)NCC(=O)O)cc1
inactive: activity, negative = inhibition ([1]; at 12.8 µM (top of the series), parasite line A) 7.06% | activity, negative = inhibition ([1]; at 12.8 µM (top of the series), parasite line B) 8.58% | Potency [2] | Potency [3] | Potency [4] | Potency [5] | Potency [6] | Potency [7] | Potency [8] | Potency [9] | Potency [10] | Potency [11] | Potency [12] | Potency [13] | Potency [14] | Potency [15] | Potency [16] | Potency [17]

CCN(CC)CCNc1ccc(CO)c2sc3ccccc3c(=O)c12
active: Potency ([1]; parasite line A) 1780 nM | Potency ([1]; parasite line B) 3550 nM | Potency [2] 2000 nM | Potency [3] 2000 nM | Potency [4] 2240 nM | Potency [5] 1000 nM | Potency [6] 794 nM | Potency [7] 2000 nM | Potency [8] 794 nM | Potency [9] 1000 nM | Potency [10] 355 nM | Potency [11] 1690 nM | Potency [12] 3380 nM | Potency [13] 7570 nM | Potency [14] 4260 nM | Potency [15] 4260 nM | Potency [16] 4260 nM | Potency [17] 2820 nM

NS(=O)(=O)c1ccc(Cl)c(S(N)(=O)=O)c1
inactive: activity, negative = inhibition [1, 18] 8.67% | activity, negative = inhibition [1, 19] 14.1% | Potency [2] | Potency [3] | Potency [4] | Potency [5] | Potency [6] | Potency [7] | Potency [8] | Potency [9] | Potency [10] | Potency [11] | Potency [12] | Potency [13] | Potency [14] | Potency [15] | Potency [16] | Potency [17]

COP(=O)(OC)OC(c1ccc(Cl)cc1)P(=O)(OC)OC (stereo not given)
inactive: activity, negative = inhibition [1, 18] 10.6% | activity, negative = inhibition [1, 19] -3.59% | Potency [2] | Potency [3] | Potency [4] | Potency [5] | Potency [6] | Potency [7] | Potency [8] | Potency [9] | Potency [10] | Potency [11] | Potency [12] | Potency [13] | Potency [14] | Potency [15] | Potency [16] | Potency [17]

CC(=O)Nc1ccc(CC(=O)O)cc1
inactive: activity, negative = inhibition [1, 18] 9.92% | activity, negative = inhibition [1, 19] 11.5% | Potency [2] | Potency [3] | Potency [4] | Potency [5] | Potency [6] | Potency [7] | Potency [8] | Potency [9] | Potency [10] | Potency [11] | Potency [12] | Potency [13] | Potency [15] | Potency [16] | Potency [17]

From PubChem BioAssay (NCATS)
